USP8 inh – blocks human USP8 ubiquitin-rhodamine cleavage. P40818. 4.2% of 47,000 active. inhibition, % at 20 µM. purified USP8, Ub-rhodamine cleavage fluorescence, 30 min. AID 1645853
Target sequence (P40818 whole entry, looked up): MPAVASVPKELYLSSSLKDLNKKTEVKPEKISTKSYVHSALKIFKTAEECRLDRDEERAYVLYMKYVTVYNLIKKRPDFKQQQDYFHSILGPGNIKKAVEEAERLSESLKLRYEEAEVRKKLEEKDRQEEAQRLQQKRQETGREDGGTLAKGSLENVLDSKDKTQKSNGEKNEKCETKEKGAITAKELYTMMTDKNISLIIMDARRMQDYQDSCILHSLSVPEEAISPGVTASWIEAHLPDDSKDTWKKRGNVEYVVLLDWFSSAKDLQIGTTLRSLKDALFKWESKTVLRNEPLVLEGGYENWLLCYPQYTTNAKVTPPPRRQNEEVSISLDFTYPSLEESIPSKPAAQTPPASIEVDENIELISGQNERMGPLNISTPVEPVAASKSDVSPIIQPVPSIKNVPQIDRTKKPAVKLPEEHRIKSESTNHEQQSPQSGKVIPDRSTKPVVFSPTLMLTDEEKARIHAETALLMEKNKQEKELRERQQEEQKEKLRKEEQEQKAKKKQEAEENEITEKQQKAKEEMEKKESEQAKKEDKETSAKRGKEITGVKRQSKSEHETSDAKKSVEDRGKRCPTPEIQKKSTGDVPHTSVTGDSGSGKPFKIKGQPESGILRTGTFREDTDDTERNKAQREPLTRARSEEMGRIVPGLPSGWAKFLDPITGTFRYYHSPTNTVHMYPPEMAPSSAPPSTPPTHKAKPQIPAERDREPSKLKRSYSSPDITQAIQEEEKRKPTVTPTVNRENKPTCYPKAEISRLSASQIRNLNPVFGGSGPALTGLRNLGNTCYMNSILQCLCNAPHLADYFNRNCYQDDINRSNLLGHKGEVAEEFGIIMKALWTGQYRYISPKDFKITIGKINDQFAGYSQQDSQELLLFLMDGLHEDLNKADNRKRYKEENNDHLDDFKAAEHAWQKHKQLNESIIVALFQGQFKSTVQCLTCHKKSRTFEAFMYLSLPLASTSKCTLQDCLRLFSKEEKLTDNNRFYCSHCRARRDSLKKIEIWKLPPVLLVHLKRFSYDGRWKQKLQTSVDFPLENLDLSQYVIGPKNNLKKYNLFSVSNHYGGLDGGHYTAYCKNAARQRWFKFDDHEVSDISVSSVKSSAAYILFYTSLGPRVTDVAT
USP10 inh – human USP10 deubiquitinase inhibition. Q14694. 1.1% of 47,000 active. AID 1645856. inhibition, % at 20 µM. purified USP10, Ub-rhodamine fluorescence, 60 min
OTUD3 inh – inhibitors of human OTUD3 deubiquitinase; 0.7% of 47,000 active; purified OTUD3, Ub-rhodamine fluorescence, 2 h; AID 1645858; inhibition, % at 25 µM
USP17 block – blocks human USP17 ubiquitin-rhodamine cleavage; 6.5% of 47,000 active; purified USP17, Ub-rhodamine cleavage fluorescence, 3 h; A8MUK1; inhibition, % at 50 µM
USP28 block – inhibitors of human USP28 deubiquitinase; 3% of 47,000 active; AID 1645857; inhibition, % at 25 µM; purified USP28, Ub-rhodamine cleavage fluorescence, 30 min
USP30 block – blocks human USP30 ubiquitin-rhodamine cleavage; inhibition, % at 25 µM; 5.3% of 47,000 active; purified USP30, Ub-rhodamine cleavage fluorescence; Q70CQ3; AID 1645860
Numbers stand for hits; n = inactive. Shown are actives, neighbours in structure and some others; about 13% of the full set was active somewhere. Rule as the data show it: active = inhibition above about 30%; inactive = the rest.

SMILES	USP8 inh	USP10 inh	OTUD3 inh	USP17 block	USP28 block	USP30 block
c1ccc(COc2ccc3[nH]c4c(c3c2)CCCCCC4)cc1	n	n	n	42	n	n
CN(C)c1cc(-n2cnc(C(=O)NCc3ccccc3Cl)c2)ncn1	n	n	n	52	n	n
CCc1ncc(CN2C[C@@H]3C[C@@H](O)CN3C[C@H]2Cc2ccccc2)cn1	n	n	n	n	n	n
COc1ccc(NS(=O)(=O)c2cc(-c3cnc(C4CC4)o3)ccc2C)cc1OC	n	n	n	n	n	n
O=C(c1cnn2cccnc12)N1CCC(c2ccn3nccc3n2)CC1	n	n	n	n	n	33.4
Cc1ccccc1OCC(=O)Nc1ccc2c(c1)CN(C(=O)c1ccco1)CC2	n	n	n	n	37	n
CCN(CC)C(=O)c1cc2c(=O)n3cccc(C)c3nc2n1Cc1ccccc1	n	n	n	n	n	n
CC(=O)Nc1ccc(SCc2nc3ccccc3nc2C)cc1	39	n	n	n	n	n
COC(=O)c1cc2occc2n1CC(=O)Nc1ccc(C)c(F)c1	n	n	n	n	n	n
COc1ccc(CCn2cnc3c4ccccc4n(C)c3c2=O)cc1OC	n	n	n	n	67	n
CCN(CC)C(=O)Cn1cc(S(=O)(=O)Cc2c(F)cccc2Cl)c2ccccc21	n	n	n	n	n	38
Fc1ccc(OCc2cc(-c3ccccc3)no2)cc1	n	n	n	n	n	n
CC1=C(c2ccccc2)S(=O)(=O)N(CC(=O)Nc2ccccc2C)C1=O	n	n	n	n	n	n
CCOC(=O)c1cc2c(ccn2C)n1CC(=O)N1CCN(C(=O)c2ccco2)CC1	37.0	n	n	n	n	n
O=C(CCc1nnc2ccc(N3CCOCC3)nn12)Nc1ccccc1F	n	n	n	n	n	n
Cc1cccc(NC(=O)c2ccc3c(c2)N(S(C)(=O)=O)CC3)c1	n	n	n	n	n	n
COc1ccc(CC(=O)N2CCN=C2SCc2cccc(F)c2)cc1	n	n	n	n	n	n
Cc1ccc2c(Nc3ccccc3)c(-c3nc(C4CC4)no3)cnc2n1	n	n	n	n	47.7	n
N#Cc1ccc(NC(=O)COC(=O)c2ccccc2Nc2ccccc2)cc1	n	n	n	34.1	n	n
CCCCc1nc2sc3c(NCCN4CCOCC4)ncnc3c2c2c1CCC2	n	n	n	n	83	n
CC1Oc2ccccc2N(Cc2nc(-c3ccccc3)no2)C1=O (centres undefined)	n	n	n	40	n	n
CC1CS(=O)(=O)N(c2ccc(C(=O)Nc3ccc4c(c3)OCCO4)cc2)C1=O (centres undefined)	n	n	n	56	79	n
CN(CC(=O)Nc1ccc2c(c1)OCO2)S(=O)(=O)c1cccs1	50	n	n	n	n	n
COc1ccc(C(=O)Nc2nnc(S(=O)(=O)N3CCCc4ccccc43)s2)cc1OC	n	n	n	n	n	n
COc1ccc(S(=O)(=O)N2CCN(Cc3nnnn3-c3ccc(C)cc3)CC2)cc1C	n	n	n	n	n	n
O=c1cc(CN2CCc3ccccc32)cc[nH]1	33	n	n	n	n	n
N#Cc1ccc(C(=O)NCC(=O)N2CCCc3ccccc32)c(F)c1	n	n	n	n	n	n
O=S(=O)(c1cccc(F)c1)N1CCc2nc3ccccc3n2CC1	n	n	n	90.7	n	n
CCCN1CNc2c(c(=O)[nH]c(=O)n2Cc2ccccc2Cl)C1	n	n	n	n	n	n
Cc1cccc(S(=O)(=O)N2CCC(c3cc(N)on3)CC2)c1	n	n	n	n	n	n
